# Measurements published in the supplement of paper PMC10849652.
# Targets with a hit are over-represented here; the source holds about 8,800 in all. About 0.5% of all pairs of compound and target were hits. Values without a mark were called inactive.
# How the values were obtained:
# Assay in all cases: log2 fold change, soluble protein after heating vs DMSO (PISA); higher = thermal stabilisation; K562 lysate, 10 uM; active = over 0.2 and 3.5 SD of the protein, either way, in both replicates (recomputed)
# [1] = compound: CNC(=O)C1=CC=CC=C1NC2=NC(=NC=C2Cl)NC3=C(C=C(C=C3)N4CCOCC4)OC
# Procedure, shortened: (§1)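 Thermal stability, expressed as log-two fold change relative to solvent controls, is given from duplicates. Crude K562 extract in PBS pH 7.4 with 1 mM MgCl2, at 1 mg/mL protein, was treated with 10 μM compound for 30 min and heated in aliquots for 3 min across 48°C-58°C. After pooling, adjustment to 0.5% NP-40 at 4°C and centrifugation at 21,000xg for 90 min, supernatant protein was measured by TMTpro 16plex LC-MS/MS with channel sums equalised.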
# defactinib = compound: CNC(=O)c1ccc(Nc2ncc(C(F)(F)F)c(NCc3nccnc3N(C)S(C)(=O)=O)n2)cc1 [defactinib]
# Procedure, shortened: as §1
# [2] = compound: CNc1nc(-c2ccc3c(N)n[nH]c3c2)cc(N2C[C@@H](C(=O)NC3CCCCC3)CC[C@H]2C)n1
# Procedure, shortened: as §1
# encorafenib = compound: COC(=O)N[C@@H](C)CNc1nccc(-c2cn(C(C)C)nc2-c2cc(Cl)cc(NS(C)(=O)=O)c2F)n1 [encorafenib]
# Procedure, shortened: as §1
# [3] = compound: COC(=O)[C@H](CCSC)NC(=O)C1=C(C=C(C=C1)NC[C@H](CS)N)C2=CC=CC=C2
# Procedure, shortened: as §1
# duvelisib = compound: C[C@H](Nc1ncnc2nc[nH]c12)c1cc2cccc(Cl)c2c(=O)n1-c1ccccc1 [duvelisib]
# Procedure, shortened: as §1
# tozasertib = compound: Cc1cc(Nc2cc(N3CCN(C)CC3)nc(Sc3ccc(NC(=O)C4CC4)cc3)n2)n[nH]1 [tozasertib]
# Procedure, shortened: as §1
# pictilisib = compound: CS(=O)(=O)N1CCN(Cc2cc3nc(-c4cccc5[nH]ncc45)nc(N4CCOCC4)c3s2)CC1 [pictilisib]
# Procedure, shortened: as §1
# crizotinib = compound: C[C@@H](Oc1cc(-c2cnn(C3CCNCC3)c2)cnc1N)c1c(Cl)ccc(F)c1Cl [crizotinib]
# Procedure, shortened: as §1
# doramapimod = compound: Cc1ccc(-n2nc(C(C)(C)C)cc2NC(=O)Nc2ccc(OCCN3CCOCC3)c3ccccc23)cc1 [doramapimod]
# Procedure, shortened: as §1
# bafetinib = compound: Cc1ccc(NC(=O)c2ccc(CN3CC[C@H](N(C)C)C3)c(C(F)(F)F)c2)cc1Nc1nccc(-c2cncnc2)n1 [bafetinib]
# Procedure, shortened: as §1
# Tubastatin A = compound: CN1CCc2c(c3ccccc3n2Cc2ccc(C(=O)NO)cc2)C1 [Tubastatin A]
# Procedure, shortened: as §1
# alvocidib = compound: CN1CC[C@H](c2c(O)cc(O)c3c(=O)cc(-c4ccccc4Cl)oc23)[C@H](O)C1 [alvocidib]
# Procedure, shortened: as §1
# alisertib = compound: COc1cc(Nc2ncc3c(n2)-c2ccc(Cl)cc2C(c2c(F)cccc2OC)=NC3)ccc1C(=O)O [alisertib]
# Procedure, shortened: as §1
# [4] = compound: COc1cc2nc(-c3cc(F)ccc3O)nc(N[C@@H]3CNC[C@H]3C(C)(C)O)c2cc1OC
# Procedure, shortened: as §1
# gefitinib = compound: COc1cc2ncnc(Nc3ccc(F)c(Cl)c3)c2cc1OCCCN1CCOCC1 [gefitinib]
# Procedure, shortened: as §1
# lapatinib = compound: CS(=O)(=O)CCNCc1ccc(-c2ccc3ncnc(Nc4ccc(OCc5cccc(F)c5)c(Cl)c4)c3c2)o1 [lapatinib]
# Procedure, shortened: as §1
# [5] = compound: C[C@H](C1=CC=C(C=C1)C(=O)NC2=C3C=CNC3=NC=C2)N
# Procedure, shortened: as §1
# gandotinib = compound: Cc1cc(Nc2cc(CN3CCOCC3)c3nc(C)c(Cc4ccc(Cl)cc4F)n3n2)n[nH]1 [gandotinib]
# Procedure, shortened: as §1
# [6] = compound: Cc1cccc(CC(=O)N2CCc3c2ccc(-c2cn(C)c4ncnc(N)c24)c3F)n1
# Procedure, shortened: as §1
# UniProt P40337, sequence (P40337 whole entry, looked up): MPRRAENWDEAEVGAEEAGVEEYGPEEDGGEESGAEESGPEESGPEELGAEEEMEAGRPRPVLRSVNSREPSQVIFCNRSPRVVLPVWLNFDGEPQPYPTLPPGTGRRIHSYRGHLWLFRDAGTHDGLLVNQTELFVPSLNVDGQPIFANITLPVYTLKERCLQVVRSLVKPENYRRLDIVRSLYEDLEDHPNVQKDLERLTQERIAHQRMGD
# UniProt A7E2V4, sequence (A7E2V4 whole entry, looked up): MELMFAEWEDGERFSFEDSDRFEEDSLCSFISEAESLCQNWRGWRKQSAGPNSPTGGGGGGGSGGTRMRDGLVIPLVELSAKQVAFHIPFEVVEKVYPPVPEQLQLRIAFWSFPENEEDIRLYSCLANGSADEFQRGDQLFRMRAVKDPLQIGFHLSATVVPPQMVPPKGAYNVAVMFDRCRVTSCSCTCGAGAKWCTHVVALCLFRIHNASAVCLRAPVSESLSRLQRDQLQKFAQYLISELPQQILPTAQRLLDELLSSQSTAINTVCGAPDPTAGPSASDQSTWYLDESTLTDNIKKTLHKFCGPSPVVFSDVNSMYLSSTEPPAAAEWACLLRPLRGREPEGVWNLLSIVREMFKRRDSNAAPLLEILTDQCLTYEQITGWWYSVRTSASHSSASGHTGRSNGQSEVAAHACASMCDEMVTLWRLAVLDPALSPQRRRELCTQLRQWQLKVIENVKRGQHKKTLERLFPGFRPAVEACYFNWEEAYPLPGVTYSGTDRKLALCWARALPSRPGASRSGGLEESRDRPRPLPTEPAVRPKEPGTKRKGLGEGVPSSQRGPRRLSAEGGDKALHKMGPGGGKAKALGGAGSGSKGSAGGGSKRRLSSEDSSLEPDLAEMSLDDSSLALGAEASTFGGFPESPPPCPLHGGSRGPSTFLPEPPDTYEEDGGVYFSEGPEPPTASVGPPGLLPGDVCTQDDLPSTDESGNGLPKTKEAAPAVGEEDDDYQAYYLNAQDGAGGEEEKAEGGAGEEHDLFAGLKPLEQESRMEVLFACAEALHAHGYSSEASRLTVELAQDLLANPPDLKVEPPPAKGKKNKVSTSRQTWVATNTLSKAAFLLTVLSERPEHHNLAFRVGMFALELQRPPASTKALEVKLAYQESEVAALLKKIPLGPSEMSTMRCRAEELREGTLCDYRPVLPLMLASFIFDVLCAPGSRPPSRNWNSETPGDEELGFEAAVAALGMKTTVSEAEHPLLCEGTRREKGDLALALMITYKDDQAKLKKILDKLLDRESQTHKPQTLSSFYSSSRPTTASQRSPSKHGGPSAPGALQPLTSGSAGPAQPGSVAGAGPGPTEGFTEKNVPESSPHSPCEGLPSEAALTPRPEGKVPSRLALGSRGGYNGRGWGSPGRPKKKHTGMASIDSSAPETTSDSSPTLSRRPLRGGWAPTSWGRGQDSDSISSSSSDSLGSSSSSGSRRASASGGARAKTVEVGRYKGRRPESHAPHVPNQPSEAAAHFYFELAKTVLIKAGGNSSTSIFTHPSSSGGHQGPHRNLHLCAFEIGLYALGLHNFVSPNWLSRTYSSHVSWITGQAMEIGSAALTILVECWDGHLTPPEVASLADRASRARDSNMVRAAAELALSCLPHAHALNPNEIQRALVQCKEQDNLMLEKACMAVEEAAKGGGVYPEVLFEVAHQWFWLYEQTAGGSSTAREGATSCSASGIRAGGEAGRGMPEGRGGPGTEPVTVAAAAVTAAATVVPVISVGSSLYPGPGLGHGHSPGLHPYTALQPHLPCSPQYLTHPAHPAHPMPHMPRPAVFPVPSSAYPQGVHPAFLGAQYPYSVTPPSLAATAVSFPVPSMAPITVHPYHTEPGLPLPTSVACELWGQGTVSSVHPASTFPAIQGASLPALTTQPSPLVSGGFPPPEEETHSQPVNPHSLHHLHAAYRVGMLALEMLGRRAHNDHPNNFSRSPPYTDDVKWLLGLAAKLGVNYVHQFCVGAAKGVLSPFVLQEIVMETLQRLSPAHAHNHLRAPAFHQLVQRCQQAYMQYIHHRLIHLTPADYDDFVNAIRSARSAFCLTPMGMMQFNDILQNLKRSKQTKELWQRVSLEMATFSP
# UniProt P42768, sequence (P42768 whole entry, looked up): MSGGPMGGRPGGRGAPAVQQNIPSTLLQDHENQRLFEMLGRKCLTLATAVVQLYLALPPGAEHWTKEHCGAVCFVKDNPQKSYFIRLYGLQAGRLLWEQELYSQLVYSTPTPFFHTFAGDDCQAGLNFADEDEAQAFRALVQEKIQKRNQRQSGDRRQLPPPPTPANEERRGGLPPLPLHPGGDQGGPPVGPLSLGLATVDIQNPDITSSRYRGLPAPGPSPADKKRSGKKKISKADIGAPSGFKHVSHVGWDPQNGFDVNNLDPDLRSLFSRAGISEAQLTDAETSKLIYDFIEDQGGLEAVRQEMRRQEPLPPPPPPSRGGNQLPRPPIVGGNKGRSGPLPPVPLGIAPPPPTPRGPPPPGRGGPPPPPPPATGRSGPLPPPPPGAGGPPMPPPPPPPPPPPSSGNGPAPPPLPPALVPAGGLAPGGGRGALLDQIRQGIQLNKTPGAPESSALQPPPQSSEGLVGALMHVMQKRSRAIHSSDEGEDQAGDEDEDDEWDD
# UniProt Q15776, sequence (Q15776 whole entry, looked up): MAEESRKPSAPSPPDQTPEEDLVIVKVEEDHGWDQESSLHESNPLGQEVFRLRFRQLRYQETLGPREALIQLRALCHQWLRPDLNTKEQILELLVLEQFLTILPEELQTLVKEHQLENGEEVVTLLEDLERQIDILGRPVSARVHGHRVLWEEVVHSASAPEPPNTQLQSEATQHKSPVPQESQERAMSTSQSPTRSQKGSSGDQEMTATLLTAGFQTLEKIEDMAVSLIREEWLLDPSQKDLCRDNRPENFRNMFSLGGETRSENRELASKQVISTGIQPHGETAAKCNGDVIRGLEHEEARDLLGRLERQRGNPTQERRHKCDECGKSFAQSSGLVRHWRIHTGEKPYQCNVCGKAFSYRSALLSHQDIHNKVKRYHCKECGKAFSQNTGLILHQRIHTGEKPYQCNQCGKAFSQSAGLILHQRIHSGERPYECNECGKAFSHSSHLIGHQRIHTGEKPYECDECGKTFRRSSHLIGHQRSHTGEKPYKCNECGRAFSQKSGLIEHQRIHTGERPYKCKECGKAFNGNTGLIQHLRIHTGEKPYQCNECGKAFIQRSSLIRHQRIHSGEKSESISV
# UniProt Q6PHR2, sequence (Q6PHR2 whole entry, looked up): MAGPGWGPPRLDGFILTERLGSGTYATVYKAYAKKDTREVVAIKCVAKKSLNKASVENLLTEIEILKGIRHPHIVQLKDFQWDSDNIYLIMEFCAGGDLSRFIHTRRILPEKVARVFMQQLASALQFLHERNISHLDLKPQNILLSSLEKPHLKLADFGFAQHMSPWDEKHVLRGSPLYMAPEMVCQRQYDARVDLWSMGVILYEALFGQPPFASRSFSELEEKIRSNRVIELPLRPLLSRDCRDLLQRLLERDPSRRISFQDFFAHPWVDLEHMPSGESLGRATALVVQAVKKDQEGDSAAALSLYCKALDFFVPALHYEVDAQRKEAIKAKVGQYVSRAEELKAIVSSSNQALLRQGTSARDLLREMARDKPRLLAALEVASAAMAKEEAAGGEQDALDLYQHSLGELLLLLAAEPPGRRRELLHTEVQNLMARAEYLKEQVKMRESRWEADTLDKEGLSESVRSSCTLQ
# UniProt Q9Y5A6, sequence (Q9Y5A6 whole entry, looked up): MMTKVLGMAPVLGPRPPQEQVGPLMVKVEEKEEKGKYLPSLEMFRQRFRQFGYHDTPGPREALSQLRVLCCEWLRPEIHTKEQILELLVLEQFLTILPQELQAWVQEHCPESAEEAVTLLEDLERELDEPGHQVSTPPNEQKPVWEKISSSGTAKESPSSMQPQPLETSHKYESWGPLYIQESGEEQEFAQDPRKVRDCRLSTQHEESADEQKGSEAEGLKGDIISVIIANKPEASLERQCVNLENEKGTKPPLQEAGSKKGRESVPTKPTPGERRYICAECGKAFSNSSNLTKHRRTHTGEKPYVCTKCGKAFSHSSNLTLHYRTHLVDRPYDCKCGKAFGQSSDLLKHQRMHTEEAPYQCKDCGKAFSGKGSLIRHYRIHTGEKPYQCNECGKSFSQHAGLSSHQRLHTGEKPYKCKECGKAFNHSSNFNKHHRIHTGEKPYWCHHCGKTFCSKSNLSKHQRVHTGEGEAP
# UniProt Q8IUH5, sequence (Q8IUH5 whole entry, looked up): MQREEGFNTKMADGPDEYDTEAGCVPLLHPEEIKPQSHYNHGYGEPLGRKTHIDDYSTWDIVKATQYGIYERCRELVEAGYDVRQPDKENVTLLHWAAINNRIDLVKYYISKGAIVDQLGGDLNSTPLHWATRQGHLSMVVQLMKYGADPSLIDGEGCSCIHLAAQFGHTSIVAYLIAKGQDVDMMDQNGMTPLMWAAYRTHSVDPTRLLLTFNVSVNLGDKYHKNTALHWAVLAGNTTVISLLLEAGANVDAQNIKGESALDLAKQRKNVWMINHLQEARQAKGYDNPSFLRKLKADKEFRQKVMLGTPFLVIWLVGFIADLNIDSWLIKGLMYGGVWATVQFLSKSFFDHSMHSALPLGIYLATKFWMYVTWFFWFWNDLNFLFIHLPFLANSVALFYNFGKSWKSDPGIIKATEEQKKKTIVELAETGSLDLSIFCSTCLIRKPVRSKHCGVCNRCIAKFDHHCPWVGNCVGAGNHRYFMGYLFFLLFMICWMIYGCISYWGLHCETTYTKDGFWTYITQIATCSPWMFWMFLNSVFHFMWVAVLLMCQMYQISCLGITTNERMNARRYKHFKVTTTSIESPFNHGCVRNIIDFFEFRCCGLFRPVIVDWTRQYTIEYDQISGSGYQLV
# UniProt Q9UL40, sequence (Q9UL40 whole entry, looked up): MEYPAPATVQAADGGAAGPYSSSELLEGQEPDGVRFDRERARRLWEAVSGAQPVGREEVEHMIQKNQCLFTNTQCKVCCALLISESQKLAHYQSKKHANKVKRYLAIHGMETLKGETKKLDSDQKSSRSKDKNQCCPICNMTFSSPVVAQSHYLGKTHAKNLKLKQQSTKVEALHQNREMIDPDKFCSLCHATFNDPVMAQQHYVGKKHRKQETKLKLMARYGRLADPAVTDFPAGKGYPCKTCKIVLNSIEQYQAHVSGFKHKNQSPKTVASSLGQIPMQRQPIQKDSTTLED
Target,log2 fold change [1],log2 fold change (defactinib),log2 fold change [2],log2 fold change (encorafenib),log2 fold change [3],log2 fold change (duvelisib),log2 fold change (tozasertib),log2 fold change (pictilisib),log2 fold change (crizotinib),log2 fold change (doramapimod),log2 fold change (bafetinib),log2 fold change (Tubastatin A),log2 fold change (alvocidib),log2 fold change (alisertib),log2 fold change [4],log2 fold change (gefitinib),log2 fold change (lapatinib),log2 fold change [5],log2 fold change (gandotinib),log2 fold change [6]
YBEY (UniProt P58557),-0.056,0.016,-0.066,-0.037,0.071,0.049,0.035,–,–,–,–,–,–,–,–,–,–,–,–,–
UNKL (UniProt E9PDK2),–,-0.008,-0.042,0.044,0.106,0.184,-0.039,-0.113,-0.078,0.07,-0.041,–,–,–,–,–,–,–,–,–
ZNF281 (UniProt Q9Y2X9),0.025,–,0.095,–,–,0.029,–,–,0.003,0.02,–,-0.16,–,–,–,–,–,–,–,–
VASN (UniProt Q6EMK4),-0.087,–,0.096,0.2,0.02,-0.119,0.08,–,–,–,–,-0.161,–,–,–,–,–,–,–,–
ZYG11A (UniProt Q6WRX3),-0.013,–,–,–,–,–,–,0.031,–,–,-0.378,0.018,-0.18,-0.08,0.212,-0.029,-0.301,-0.306,0.192,0.323
ZKSCAN8 (UniProt Q15776),0.059,0.037,0.009,0.2,-0.206,0.068,-0.014,–,-0.151,0.082,–,-0.053,–,-0.084,-0.001,0,0.08,–,–,–
UTRN isoform 2 (UniProt P46939),-0.166,–,–,-0.012,-0.037,–,-0.077,0.01,–,–,-0.175,–,-0.084,–,–,–,–,-0.009,0.04,-0.018
WAC isoform 5 (UniProt Q9BTA9),-0.359,–,-0.117,–,–,0.226,–,–,–,–,–,-0.119,–,–,–,–,–,–,–,–
USP22 (UniProt Q9UPT9),0.034,0.017,-0.027,-0.007,0.055,-0.006,0.036,0.001,-0.072,-0.029,-0.032,-0.044,0.102,0.02,–,-0.011,–,0.004,-0.148,0.019
WEE1 (UniProt P30291),0.498 (active),0.145,-0.072,-0.035,0.11,0.033,0.011,-0.047,-0.141,0.183,0.068,-0.194,–,0.018,0.055,0.129,-0.034,–,–,–
WIPI2 isoform 6 (UniProt Q9Y4P8),–,–,–,–,–,–,–,-0.102,–,–,-0.013,–,-0.015,–,–,–,–,0.025,0.181,-0.089
ZNF652 (UniProt Q9Y2D9),–,–,–,–,–,–,–,–,-0.007,0,–,–,–,–,–,–,–,–,–,–
ZSCAN26 (UniProt Q16670),–,–,–,–,–,–,–,–,-0.025,0.102,–,–,–,–,–,–,–,–,–,–
ZNF146 (UniProt Q15072),–,–,0.12,–,–,-0.018,–,–,–,–,–,–,–,–,–,–,–,–,–,–
ZBTB40 (UniProt Q9NUA8),0.03,-0.032,0.048,–,–,0.018,–,–,0.036,-0.02,–,-0.089,0.09,-0.187,-0.038,-0.246,0.022,-0.249,0.219,0.004
ZDHHC17 (UniProt Q8IUH5),–,-0.053,-0.04,-0.044,0.183,-0.301,-0.025,–,0.098,0.11,–,0.074,-0.44,0.037,-0.032,0.24,0.042,-0.778 (active),0.037,0.17
URGCP (UniProt Q8TCY9),–,-0.19,-0.005,–,–,0.158,–,-0.025,–,–,-0.137,0.168,–,0.003,–,0.006,–,–,–,–
VHL (UniProt P40337),-0.009,-0.034,-0.047,0.143,-0.047,0.148,0,-0.003,0.017,-0.011,0.092,-0.117,-0.06,0.05,–,-0.029,–,-0.538 (active),-0.08,-0.021
WSB1 (UniProt Q9Y6I7),–,–,0.12,–,–,-0.137,–,–,–,–,–,-0.014,0.184,–,–,–,–,0.12,-1.11 (active),-0.674
ZNF346 (UniProt Q9UL40),-0.009,–,-0.029,-0.006,0.062,-0.009,0.005,-0.008,0.009,0.02,-0.043,0.036,0.05,-0.03,0.019,0.046,0.01,-0.01,-0.026,-0.072
WIPI1 (UniProt Q5MNZ9),0.036,–,0.099,-0.009,0.029,-0.014,0.039,-0.003,0.058,-0.013,-0.038,0.013,-0.046,-0.189,0.008,-0.017,-0.021,-0.013,0.017,-0.038
ZNF593 (UniProt O00488),-0.135,0.044,-0.011,-0.006,-0.088,0.089,0.047,0.078,0.113,0.033,0.059,-0.07,-0.005,–,0.231,–,-0.114,-0.087,0.016,0.045
VPS72 (UniProt Q15906),0.041,-0.078,-0.02,-0.016,-0.134,0.001,0.059,–,0.005,-0.023,–,0.028,0,-0.058,-0.017,-0.108,0.025,-0.099,0.031,0.136
ZSWIM8 isoform 4 (UniProt A7E2V4),-0.171,0.088,-0.226,0.035,-0.071,-0.145,0.169,-0.253,0.027,-0.084,-0.257,0.149,0.078,-0.034,–,-0.073,–,-0.027,-0.153,0.205
XPOT (UniProt F5GYW6),–,–,–,–,–,–,–,–,–,–,–,–,–,–,0.121,–,-0.115,–,–,–
ULK3 isoform 4 (UniProt Q6PHR2),0.004,0.039,0.016,-0.089,-0.061,0.065,0.059,-0.008,-0.088,-0.15,0.041,–,-0.014,–,0.089,–,0.059,0.113,-0.08,0.354
ZSCAN21 (UniProt Q9Y5A6),–,–,–,0.031,0.103,–,-0.001,–,–,–,–,–,-0.11,–,–,–,–,-0.131,-0.108,0.068
UNC13A (UniProt Q9UPW8),-0.11,–,–,–,–,–,–,–,–,–,–,–,-0.643,-0.067,–,-0.076,–,-1.52,0.331,0.481
WAS (UniProt P42768),0.032,–,0.365,0.004,0.08,-0.194,-0.127,-0.027,–,–,-0.065,–,-0.028,-0.041,–,0.215,–,-0.16,-0.057,0.103
ZNF644 (UniProt Q9H582),-0.058,0.025,-0.02,0.028,-0.011,-0.069,0.015,-0.133,-0.026,0.037,-0.165,-0.038,0.003,-0.018,–,-0.024,–,0.04,-0.015,0.086
